The whole screen tested about 39,000 compounds, of which about 1,500 (3.8%) were called active. The entries come from a sample that favours actives as a whole.

This assay relates to HSkMC (human skeletal muscle cells). The assay is described as follows: cytotoxicity call (relative viability < 0.9). To be noted: 10 µM.
With `COc1ccccc1-c1cnc2c(c1)C(=O)N([C@H](C)CO)C[C@@H](C)[C@H](CN(C)C(=O)c1cccnc1)O2`, the cytotoxicity call was “inactive”.
To `C[C@H]1CN([C@@H](C)CO)C(=O)c2cc(Br)cnc2O[C@H]1CN(C)S(=O)(=O)c1cccs1` belongs “inactive”; to `Cc1ccc(NC(=O)c2ccc(CN3CCN(C)CC3)cc2)cc1Nc1nccc(-c2cccnc2)n1`, “inactive”.
In the case of `CNc1nc(OCC#N)nc(N2CCCCC2)n1` it was “inactive”; in that of `COc1ccc(NC(=O)N(C)C[C@H]2OCCCC[C@@H](C)Oc3ccc(NS(=O)(=O)c4ccc(Cl)cc4)cc3C(=O)N([C@@H](C)CO)C[C@@H]2C)cc1`, “inactive”.
Turning to `C[C@H](CO)N1C[C@H](C)[C@H](CN(C)Cc2ccc(C(F)(F)F)cc2)OCCCC[C@H](C)Oc2ccc(NC(=O)NC3CCCCC3)cc2C1=O`, the cytotoxicity call was “inactive”.
To `C[C@H](CO)N1C[C@H](C)[C@H](CN(C)C(=O)Nc2cccc(Cl)c2Cl)OCc2ccccc2-c2c(n(C)c3ccccc23)C1=O` belongs “inactive”; to `Cc1noc(C)c1NC(=O)Nc1cccc2c1O[C@@H](CN(C)C(=O)Nc1cccc3ccccc13)[C@@H](C)CN([C@H](C)CO)C2=O`, “inactive”.
To `COc1oc(C(=O)NC2CCCCC2)c(-c2ccc(Cl)cc2)c1S(=O)(=O)c1ccccc1Cl` belongs “inactive”; to `Cc1noc(C)c1NC(=O)Nc1ccc2c(c1)C(=O)N([C@H](C)CO)C[C@H](C)[C@@H](CN(C)C(=O)Nc1cccc3ccccc13)OCCCC[C@H](C)O2`, “inactive”; to `CS(=O)(=O)CCNCc1ccc(-c2ccc3ncnc(Nc4ccc(OCc5cccc(F)c5)c(Cl)c4)c3c2)o1` [listing 1 of 2 here], “active”.
To `CCCn1c(=O)[nH]c2nc(-c3ccc(S(=O)(=O)N4CCN(c5ccc(Cl)cc5)CC4)cc3)[nH]c2c1=O` belongs “active”; to `CS(=O)(=O)CCNCc1ccc(-c2ccc3ncnc(Nc4ccc(OCc5cccc(F)c5)c(Cl)c4)c3c2)o1` [listing 2 of 2 here], “active”.
`C[C@H](CO)N1C[C@H](C)[C@@H](CN(C)S(=O)(=O)c2ccc(F)cc2)Oc2ccc(NS(=O)(=O)c3ccc(F)cc3)cc2CC1=O`: the cytotoxicity call was “inactive”.
To `C[C@@H]1CN([C@@H](C)CO)C(=O)c2cc(NC(=O)Nc3cccc4ccccc34)ccc2O[C@@H]1CN(C)Cc1ccc(Oc2ccccc2)cc1` belongs “active”; to `NC(=O)c1ccco1`, “inactive”.
As for `C[C@H]1CN([C@@H](C)CO)C(=O)Cc2cc(NC(=O)Nc3ccc(C(F)(F)F)cc3)ccc2O[C@H]1CN(C)C(=O)Nc1ccc(F)cc1`, the cytotoxicity call is “inactive”.
With `C[C@H](CO)N1C[C@H](C)[C@@H](CN(C)Cc2ccc(C(F)(F)F)cc2)Oc2ccc(NC(=O)Nc3ccc(F)cc3)cc2C1=O`, the cytotoxicity call is “active”.
For the compound `COC(=O)[C@H]1c2cc3c(c(O)c2[C@@H](O[C@@H]2O[C@H](C)[C@H](OC)[C@](C)(OC)[C@@H]2OC)C[C@@]1(C)O)C(=O)c1c(O)cc2c(c1C3=O)O[C@H]1O[C@@]2(C)[C@@H](O)[C@H](N(C)C)[C@@H]1O`, the cytotoxicity call is “inactive”.
Turning to `O=C(N[C@H]1CC=CC[C@H](CC(=O)N(CCO)Cc2ccccc2)C(=O)N[C@H](Cc2ccccc2)COC1=O)OCC1c2ccccc2-c2ccccc21`, the cytotoxicity call is “inactive”.
To `COc1ccc(NC(=O)Nc2ccc3c(c2)CC(=O)N([C@H](C)CO)C[C@H](C)[C@@H](CN(C)Cc2ccc(Cl)c(Cl)c2)O3)cc1` belongs “inactive”.
To `O=C(NCCN1CCCC1)[C@H]1[C@H](CO)[C@H]2Cn3c(cccc3=O)[C@@H]1N2C(=O)c1ccccc1` belongs “inactive”; to `C[C@H]1CN([C@@H](C)CO)S(=O)(=O)c2ccc(C#CC3CCCC3)cc2O[C@H]1CN(C)C(=O)Cc1ccncc1`, “inactive”.
In the case of `CC(C)NC(=O)Nc1ccc2c(c1)C(=O)N([C@H](C)CO)C[C@H](C)[C@H](CN(C)S(=O)(=O)c1cn(C)cn1)OCCCC[C@H](C)O2` it was “inactive”; in that of `CC(C)(O)CC(=O)NCCn1ccc2ncnc(Nc3ccc(Oc4cccc(C(F)(F)F)c4)c(Cl)c3)c21`, “inactive”; in that of `C[C@H](CO)N1C[C@H](C)[C@H](CN(C)Cc2ccc3c(c2)OCO3)Oc2c(NC(=O)Nc3ccc(C(F)(F)F)cc3)cccc2C1=O`, “inactive”.
On to `C[C@@H]1CN([C@H](C)CO)C(=O)c2cc(NC(=O)Nc3ccccc3)ccc2O[C@@H]1CN(C)Cc1ccc(C(F)(F)F)cc1`, for which the cytotoxicity call is “active”.
With `CC(C)(C(=O)O)c1ccc(C(O)CCCN2CCC(C(O)(c3ccccc3)c3ccccc3)CC2)cc1.Cl` (configuration not stated), the cytotoxicity call was “inactive”.
For the compound `C[C@H](CO)N1C[C@H](C)[C@@H](CN(C)C(=O)Nc2ccc(C(F)(F)F)cc2)Oc2c(NC(=O)NC3CCCCC3)cccc2C1=O`, the cytotoxicity call was “inactive”.
In the case of `CCC(=O)N[C@@H]1CC[C@H](CC(=O)OC)O[C@@H]1CO` it was “inactive”; in that of `C[C@H]1CN([C@@H](C)CO)C(=O)c2cccc(NC(=O)Nc3ccc(C(F)(F)F)cc3)c2O[C@@H]1CN(C)S(=O)(=O)c1ccc(Cl)cc1`, “active”.
In the case of `Cc1ccc(S(=O)(=O)N(C)C[C@@H]2Oc3ccc(NC(=O)Nc4ccc(C(F)(F)F)cc4)cc3C(=O)N([C@@H](C)CO)C[C@@H]2C)cc1` it was “inactive”; in that of `C[C@@H]1CN([C@H](C)CO)C(=O)c2ccccc2-c2ccccc2CO[C@@H]1CN(C)Cc1cccc(C(F)(F)F)c1`, “inactive”; in that of `C[C@@H]1CN([C@H](C)CO)C(=O)c2cc(NC(=O)Nc3ccc(F)cc3)ccc2O[C@H]1CN(C)CC1CCCCC1`, “inactive”.
In the case of `CCN(CC)C(=S)SSC(=S)N(CC)CC` it was “active”.
Regarding `C[C@@H]1CCCCO[C@H](CN(C)C(=O)Cc2ccccc2)[C@@H](C)CN([C@@H](C)CO)C(=O)c2cc(NC(=O)Nc3ccc(C(F)(F)F)cc3)ccc2O1`, the cytotoxicity call was “inactive”.
To `CCNC(=O)[C@@H]1CCCN1C(=O)[C@H](CCCNC(=N)N)NC(=O)[C@H](CC(C)C)NC(=O)[C@@H](CC(C)C)NC(=O)[C@H](Cc1ccc(O)cc1)NC(=O)[C@H](CO)NC(=O)[C@H](Cc1c[nH]c2ccccc12)NC(=O)[C@H](Cc1cnc[nH]1)NC(=O)[C@@H]1CCC(=O)N1` belongs “inactive”; to `C[C@H](CO)N1C[C@H](C)[C@@H](CN(C)C(=O)Nc2ccc(F)cc2)Oc2ccc(NC(=O)Nc3cccc4ccccc34)cc2CC1=O`, “inactive”.
Consider `COc1ccc(NC(=O)Nc2ccc3c(c2)C(=O)N([C@@H](C)CO)C[C@H](C)[C@H](CN(C)Cc2ccc(C(F)(F)F)cc2)OCCCC[C@@H](C)O3)cc1`, for which the cytotoxicity call is “inactive”.
In the case of `C[C@H](O)C#Cc1cnc2c(c1)C(=O)N([C@H](C)CO)C[C@@H](C)[C@@H](CN(C)C(=O)CN1CCOCC1)O2`, the cytotoxicity call was “inactive”.
To `COc1ccc(NC(=O)N(C)C[C@@H]2Oc3c(NC(=O)Nc4ccc(C(F)(F)F)cc4)cccc3C(=O)N([C@H](C)CO)C[C@@H]2C)cc1` belongs “inactive”.
To `O=C(N[C@@H]1CC[C@@H](CC(=O)N2CCOCC2)O[C@H]1CO)c1ccccn1` belongs “inactive”; to `C[C@@H]1CN([C@@H](C)CO)C(=O)c2cc(NS(=O)(=O)c3ccc(Cl)cc3)ccc2O[C@@H]1CN(C)Cc1ccc(-c2ccccc2)cc1`, “active”; to `Cl.Nc1c2c(nc3ccccc13)CCCC2`, “inactive”.
To `C[C@H]1CN([C@@H](C)CO)C(=O)Cc2cc(NS(=O)(=O)c3ccc(Cl)cc3)ccc2O[C@H]1CN(C)Cc1ccc(Cl)c(Cl)c1` belongs “active”; to `COC(=O)C1=C(C)NC(C)=C(C(=O)OC(C)(C)CN(C)CCC(c2ccccc2)c2ccccc2)[C@@H]1c1cccc([N+](=O)[O-])c1`, “active”; to `C[C@H]1CN([C@@H](C)CO)C(=O)c2c(c3ccccc3n2C)-c2ccccc2CO[C@H]1CN(C)C(=O)Nc1cccc(Cl)c1Cl`, “inactive”.
Turning to `C[C@@H]1CCCCO[C@@H](CN(C)CC2CCCCC2)[C@@H](C)CN([C@@H](C)CO)C(=O)c2cc(NC(=O)CCCN(C)C)ccc2O1`, the cytotoxicity call was “inactive”.
For the compound `Cc1cc(C(=O)c2cc3cc(Cl)ccc3o2)ccc1Cl`, the cytotoxicity call was “inactive”.
For `COc1ccc(NC(=O)N(C)C[C@H]2Oc3c(NC(=O)C4CC4)cccc3C(=O)N([C@H](C)CO)C[C@H]2C)cc1`, the cytotoxicity call is “inactive”.
In the case of `Cc1noc(C)c1NC(=O)N(C)C[C@H]1OCCCC[C@@H](C)Oc2ccc(NC(=O)C3CCCCC3)cc2C(=O)N([C@H](C)CO)C[C@@H]1C` it was “inactive”; in that of `C[C@H]1CN([C@@H](C)CO)C(=O)Cc2cc(NC(=O)Cc3cn(C)c4ccccc34)ccc2O[C@@H]1CN(C)Cc1ccc(Cl)c(Cl)c1`, “active”.
To `C[C@@H]1CN([C@@H](C)CO)C(=O)Cc2cc(NC(=O)C3CCCCC3)ccc2O[C@@H]1CN(C)Cc1ccc(C(F)(F)F)cc1` belongs “active”; to `Cc1noc(C)c1NC(=O)Nc1ccc2c(c1)CC(=O)N([C@@H](C)CO)C[C@H](C)[C@H](CN(C)S(=O)(=O)c1c(C)noc1C)O2`, “inactive”.
In the case of `COc1ccc(NC(=O)Nc2ccc3c(c2)CC(=O)N([C@@H](C)CO)C[C@@H](C)[C@@H](CN(C)Cc2ccc(C(F)(F)F)cc2)O3)cc1` it was “inactive”; in that of `C[C@H](CO)N1C[C@H](C)[C@@H](CN(C)Cc2ccc(-c3ccccc3)cc2)Oc2ccc(NC(=O)Nc3cccc4ccccc34)cc2C1=O`, “inactive”; in that of `CCC(=O)N1Cc2cc(C(=O)Nc3nccs3)nc(-c3cccc(-c4ccccc4OC)c3)c2[C@H]1CCO`, “active”.
Turning to `C[C@@H]1CN([C@H](C)CO)C(=O)c2cc(NC(=O)Nc3ccc(C(F)(F)F)cc3)ccc2O[C@@H]1CN(C)Cc1ccccc1`, the cytotoxicity call was “inactive”.
Turning to `COc1ccc2ccccc2c1-c1c(OC)ccc2ccccc12`, the cytotoxicity call was “inactive”.
With `C[C@@H]1CCCCO[C@@H](CN(C)Cc2ccc(Cl)c(Cl)c2)[C@H](C)CN([C@@H](C)CO)C(=O)c2cc(NC(=O)Cc3ccccc3)ccc2O1`, the cytotoxicity call is “inactive”.
In the case of `CS(C)(=O)=O` it was “inactive”; in that of `COc1ccc(CN(C)C[C@@H]2OCCCC[C@@H](C)Oc3ccc(NC(=O)NC(C)C)cc3C(=O)N([C@H](C)CO)C[C@H]2C)cc1`, “inactive”; in that of `C[C@H](CO)N1C[C@H](C)[C@@H](CN(C)Cc2ccc(Cl)c(Cl)c2)OCCCC[C@H](C)Oc2ccc(NC(=O)c3ccccc3)cc2C1=O`, “inactive”.
For `C[C@@H]1CCCCO[C@H](CN(C)C(=O)CCC(F)(F)F)[C@H](C)CN([C@@H](C)CO)C(=O)c2cc(NS(=O)(=O)c3ccc(Cl)cc3)ccc2O1`, the cytotoxicity call is “inactive”.
Regarding `c1ccc2c(c1)[nH]c1ncccc12`, the cytotoxicity call was “inactive”.
In the case of `COc1ccc(CN(C)C[C@H]2OCCCC[C@H](C)Oc3ccc(NC(=O)Nc4cccc5ccccc45)cc3C(=O)N([C@H](C)CO)C[C@H]2C)cc1` it was “active”; in that of `COc1ccc(NC(=O)Nc2ccc3c(c2)C(=O)N([C@@H](C)CO)C[C@@H](C)[C@@H](CN(C)C(=O)NC2CCCCC2)OCCCC[C@H](C)O3)cc1`, “inactive”; in that of `Cc1noc(C)c1S(=O)(=O)Nc1ccc2c(c1)CC(=O)N([C@@H](C)CO)C[C@H](C)[C@@H](CN(C)CC1CC1)O2`, “inactive”.
To `C[C@@H]1CN([C@H](C)CO)C(=O)c2cc(NC(=O)Cc3cn(C)c4ccccc34)ccc2O[C@H]1CN(C)Cc1ccc(Oc2ccccc2)cc1` belongs “inactive”.

Values taken from the antibiotic and cytotoxicity screens of Wong et al. (2023).
